# Hit rate of the full screen: of about 110,000 compounds, about 40 (0.04%) were called active. Not shown: some 22% with an inconclusive outcome. Calls follow the shape of the dose curve; as a rule, active = well fitted curve in the direction sought with a large enough effect in the signal ratio (not every such curve was filed as active); inconclusive = small, poorly fitted or top-dose-only effect, or a change in a side signal; inactive = flat fitted curve, though single readings scatter; the % refers to the signal ratio. The list comes from a sample in which actives are over-represented; it also holds similar structures and randomly drawn compounds. A call without a number means that no potency is given here.
# Assay: IkB Signaling
# Conditions: ABC-DLBCL IkBa-CBG/CBR dual luciferase ratio, 4 h; series mostly up to 57.1 µM
# Procedure, shortened: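 Curves were fitted separately to fusion (green), unfused (red) and ratio luminescence, then classed by r2, magnitude and activity. Cells: OCI-Ly3, 4 h compound plus doxycycline at 37C; 10 uM MG-132 defined full response.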
# Potency is read from the fitted curve at half-maximal effect.
row,Structure (SMILES),Potency
1,CCOc1ccc2nc(N3CCCC(C(=O)Nc4cc(C)ccc4C)C3)sc2c1 (stereo unspecified),inactive
2,Cc1ccc(Cl)cc1NC(=O)C(C)n1nnc2sc(-c3ccccc3)cc2c1=O (stereo unspecified),inactive
3,CC(C)(C)OC(=O)N1CCC(c2c(C(=O)NCc3ccccn3)cnn2-c2ccc(F)cc2)CC1,inactive
4,Cc1ccc(NC(=O)c2oc3ccccc3c2NC(=O)Cc2cccs2)cc1,inactive
5,CCOc1ccc(N(CC)C(=O)c2noc3c2COc2ccc(C)cc2-3)cc1,inactive
6,COc1ccc(C)cc1-n1c(-c2ccc(C)cc2)cc2c1CC(C)(C)CC2=O,inactive
7,CCCC(=O)N1CCN(c2nc3c(OC)ccc(C)c3s2)CC1,inactive
8,COCCn1c(CCC(=O)Nc2cc(C)ccc2C)nc2cccnc21,inactive
9,Cc1cccc(-n2c(SCC(N)=O)nc3c(oc4ccccc43)c2=O)c1,inactive
10,Cn1c(=O)c2c(ncn2CC(=O)Nc2cccc(C(F)(F)F)c2)n(C)c1=O,inactive
11,CCc1ccc(NC(=O)CN2C(=O)CCSc3ccc(S(=O)(=O)N4CCCC4)cc32)cc1,inactive
12,Cc1cc(C)c(NC(=O)Cn2c(SCC(=O)NCc3ccccc3)nc3ccccc32)c(C)c1,inactive
13,O=C(Nc1cccc2cccnc12)c1cccc2c(Br)cccc12,inactive
14,CCOC(=O)C1CCN(S(=O)(=O)c2ccc3c(c2)N(C)C(=O)CC(=O)N3C)CC1,inactive
15,CC(=O)N1CCCc2cc(S(=O)(=O)Nc3ccc(Cl)cc3F)ccc21,inactive
16,CCC1CCCCN1Cc1c(O)ccc2c(=O)c(Oc3ccccc3Cl)c(C(F)(F)F)oc12 (stereo unspecified),inactive
17,O=C(CCn1c(=O)c2ccccc2n(Cc2ccc(Cl)cc2)c1=O)NCc1ccc2c(c1)OCO2,inactive
18,Cc1ccc(C)c(CN2C(=O)c3ccccc3S(=O)c3ccc(C(=O)N4CCOCC4)cc32)c1 (stereo unspecified),inactive
19,CCOc1ccc(NC(=O)Cn2c(C)ccc(C#N)c2=O)cc1,inactive
20,Cc1ccc(CNC(=O)CCC(=O)N2Cc3ccccc3Oc3ncccc32)cc1,inactive
21,COc1ccc(-n2c(SC)nc3sc4c(c3c2=O)CCN(C(C)=O)C4)cc1,inactive
22,COc1ccc(C2c3c(oc4ccccc4c3=O)C(=O)N2Cc2ccc3c(c2)OCO3)cc1 (stereo unspecified),inactive
23,CC(=O)c1ccc(Oc2cc(C)nc(-n3nc(C)cc3C)n2)cc1,6.31 µM (active)
24,Cc1cccc(-c2nc(SCc3ccc(Br)cc3)n3[nH]c(=O)cc3n2)c1,inactive
25,Cc1ccccc1CNC(=O)CCCn1nc(C)c2sc3ccccc3c2c1=O,inactive
26,COc1cc(C)ccc1OCCSc1nc2ccc(NC(=O)c3ccc(C)cc3)cc2s1,inactive

row,Structure (SMILES),Potency
1,CCOc1cccc2sc(N3CCN(C(=O)C4CC4)CC3)nc12,inactive
2,O=c1cc(CSc2ncn[nH]2)[nH]c2ccc(F)cc12,inactive
3,CCN(CC)C(=O)CSc1nc2cc3c(cc2c(=O)n1CCCC(=O)NCc1ccc2c(c1)OCO2)OCO3,inactive
4,COc1ccc(-c2nc3nc(C)cc(C)n3c2Nc2c(C)cccc2C)cc1,inactive
5,Cc1ccc(F)cc1S(=O)(=O)N1CCC(c2nc3ccccc3s2)CC1,inactive
6,Cc1ccc(S(=O)(=O)N2CCc3cc(C(=O)Nc4ccc(Cl)cc4C)ccc32)cc1,inactive
7,Cc1cccc(Nc2cc(C)nc(-n3nc(C)cc3C)n2)c1,inactive
8,OCc1cnc(SCc2ccc(F)cc2)n1Cc1ccc(F)cc1,inactive
9,CCOC(=O)c1ccc(-c2ccc(/C=C(\C#N)C(=O)Nc3ccc(C)cc3)o2)cc1,inactive
10,Cc1ccc(N2CC(C(=O)Nc3ccc(N(C)C)cc3)CC2=O)cc1Cl (stereo unspecified),inactive
11,CCc1nn(CCCC(=O)NC(C)c2ccccc2)c(=O)c2cc3occc3n12 (stereo unspecified),inactive
12,Cc1ccc(C)c(N2C(=O)N(Cc3c(F)cccc3Cl)c3ccccc3S2(=O)=O)c1,inactive
13,COc1ccc(C2C(=O)N(C3CCCCC3)CC(=O)N2Cc2ccccc2Cl)cc1OC (stereo unspecified),inactive
14,Cc1cccc(NC(=O)Cn2c(C(F)(F)F)nc3ccccc32)c1C,inactive
15,CCn1c2c(c(=O)n3ncc(C(=O)N4CCN(c5ccccc5)CC4)c13)CN(Cc1ccc(OC)cc1)CC2,inactive
16,CC(=O)c1ccc(NC(=O)COc2ccccc2-c2nc(-c3ccccc3)no2)cc1,inactive
17,O=C(CC1Oc2ccccc2NC1=O)NCc1ccc(F)cc1 (stereo unspecified),inactive
18,Cc1ccc(-c2nc(Cn3c(=O)cc(-c4ccccc4)c4c(C)nn(C)c43)c(C)o2)cc1,inactive
19,COc1ccccc1NC(=O)CN1C(=O)c2ccccc2Sc2ccc(C(=O)N3CCCC3)cc21,inactive
20,COc1ccc(NS(=O)(=O)c2cc3c(cc2C)N(C(C)=O)CCO3)cc1,inactive
21,CCOC(=O)c1sc(NC(=O)/C=C/c2ccc(C(C)C)cc2)c(C(=O)OCC)c1C,inactive
22,CCc1cccc(NC(=O)Cn2nc(CC)n3c(cc4cc(C)ccc43)c2=O)c1,inactive
23,COc1ccc(CNC(=O)C(C)n2nc(C)c3c(C)n(-c4ccccc4)nc3c2=O)c(OC)c1 (stereo unspecified),inactive
24,Cc1csc2nc(COC(=O)c3ccccc3NC(=O)c3ccccc3Cl)cc(=O)n12,inactive
25,Cc1cc(C)n(-c2ccc(Cl)c(C(=O)O)n2)n1,inactive

# From PubChem BioAssay AID445 (National Center for Advancing Translational Sciences (NCATS), 2006)
